Assay outcomes from PubChem.
Most compounds without a hit are left out; they make up all but 9.3% or so of the library.
SMN2 splice enh – SMN2 splice variant enhancement; HEK293 SMN2-luciferase splicing reporter, luminescence, 30-36 h; Potency, µM (doses to about 46.1 µM), without a hit: at the top dose activity change, positive = activation, most hits filed as activators; 210,000 compounds, 2.8% hits; AID 1458; further: % of control where 0% means no effect; nearly all actives have a fitted effect of over 55% in size
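qHTS luciferase splicing reporter: luminescence rises when SMN2 exon 7 is included in transfected HEK293 cells. Compound exposure lasted 30-36 h at 37C, with 4.5 mM final sodium butyrate as control, followed by a ONE-Glo read.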
ELG1 genotox – inducers of genotoxicity in HEK293T ELG1-luciferase cells | AID 504466 | HEK293T ELG1-luciferase reporter, luminescence, 16 h | Potency, µM (doses to about 46 µM), for inactives: at the highest dose activity change, positive = activation, actives largely listed as activators | 330,000 compounds, 1.3% hits; further: % of control where 0% means no effect; nearly all actives have a fitted effect of over 60% in size
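DMSO vehicle served as control against compound-treated ELG1-luciferase HEK293T cells; exposure lasted 16 hr at 37 °C and 5% CO2, followed by ONE-Glo luminescence detection after 30 min.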
Rab9 promoter act – activates the Rab9 promoter. Huh7 Rab9 promoter-luciferase reporter, luminescence, 24 h. 320,000 compounds, 2.8% hits. Potency, µM (series often up to 9.22 µM), without a hit: top-dose activation, negative = inhibition, actives largely listed as activators; further: % of control where 0% means no effect; nearly all actives have a fitted effect of over 60% in size
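Promoter activation is measured as luciferase luminescence in Huh7 cells stably transfected with a Rab9 promoter–luciferase construct, following 24 h compound exposure at 37 °C and 10 min reagent incubation at ambient temperature.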
NPC1 prom act – activators of NPC1 promoter; AID 485313; Huh7 NPC1 promoter luciferase reporter, 24 h; Potency, µM (top dose mostly 9.22 µM), for the others: top-dose activation, actives largely listed as activators; 320,000 compounds, 2.4% hits; further: % of control where 0% means no effect; nearly all actives have a fitted effect of over 60% in size
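Huh7 reporter cells (NPC1 promoter driving luciferase) are dosed with compound for 24 h at 37 °C, 5% CO2; luciferase detection reagent is then added and luminescence measured after 10 min at ambient temperature.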
FLuc counter – firefly luciferase modulation, counter-screen for miR-21 project. P08659. Potency, µM (titrated, usually from 57.5 µM), without a hit: top-dose activity change, negative = inhibition, most hits filed as inhibitors. 360,000 compounds, 6.9% hits. purified FLuc, Km substrates, luminescence inhibition;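 further: plate controls were vehicle for no effect and reference inhibitor for full effect; nearly all actives have a fitted effect of over 55% in size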
Target sequence (P08659 whole entry, looked up): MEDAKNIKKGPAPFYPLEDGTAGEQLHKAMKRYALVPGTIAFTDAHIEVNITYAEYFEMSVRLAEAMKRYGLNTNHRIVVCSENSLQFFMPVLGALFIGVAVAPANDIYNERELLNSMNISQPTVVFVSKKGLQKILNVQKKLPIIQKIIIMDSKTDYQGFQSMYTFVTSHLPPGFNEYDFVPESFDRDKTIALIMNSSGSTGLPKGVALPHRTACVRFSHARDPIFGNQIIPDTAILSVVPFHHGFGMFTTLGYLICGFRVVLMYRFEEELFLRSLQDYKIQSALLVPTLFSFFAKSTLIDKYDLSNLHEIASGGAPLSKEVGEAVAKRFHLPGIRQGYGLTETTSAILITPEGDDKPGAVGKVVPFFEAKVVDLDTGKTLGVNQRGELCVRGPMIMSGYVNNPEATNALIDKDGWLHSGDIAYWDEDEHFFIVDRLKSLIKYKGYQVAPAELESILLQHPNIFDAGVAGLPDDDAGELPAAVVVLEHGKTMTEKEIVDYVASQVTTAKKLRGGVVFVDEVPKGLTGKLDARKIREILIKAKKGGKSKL
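Purified P. pyralis luciferase (10nM final) with 10uM D-luciferin and 10uM ATP (Km levels) in 50mM Tris acetate pH 7.5, 10mM Mg acetate, 0.01% Tween-20, 0.05% BSA; qHTS 6-point titration, ~60 µM downward; luminescence read.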
ELG1 repair inh – blocks ELG1-dependent DNA repair in HEK293T cells; Potency, µM (top dose mostly 46.1 µM), without a hit: at the highest dose activity change, negative = inhibition, usual class: inhibitors; 330,000 compounds, 2.3% hits; HEK293T ELG1-luciferase reporter, luminescence, 16 h; DNA damage induced by 5-fluorouridine; AID 504467; further: on the % scale 0 is the no-effect control and ±100 the full control effect; nearly all actives have a fitted effect of over 55% in size
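In this reporter screen, reduction of luminescence relative to DMSO vehicle indicated activity. Compounds and 5-fluorouridine were added together to 2,000 cells per well, incubated for 16 hr at 37 °C, then developed with ONE-Glo.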
Starred values were filed as active, the others as inactive; ? = inconclusive; nt = no result shown; [ ] = another dose, or the depositor's remark. The call rests on the fitted dose curve; in most records, active means well fitted curve in the direction sought with a large enough effect; inconclusive means small, poorly fitted or top-dose-only effect, or another doubt; inactive means no such curve, though single readings can be large; an effect the other way counts as inactive or inconclusive. Potency means the concentration at half of the fitted maximal effect.

SMILES	SMN2 splice enh	ELG1 genotox	Rab9 promoter act	NPC1 prom act	FLuc counter	ELG1 repair inh
COc1cc(C(C(=O)NC2CCCCC2)N(C(=O)Cc2c[nH]c3ccccc23)c2ccc(C)cc2)cc(OC)c1OC (configuration not stated)	-38%	-7%	1%	0%	-2%	?
CC(=O)c1cccc(NC(=O)CO/N=C2/CCCc3nonc32)c1	-11%	-5%	3%	1%	6%	-3%
Cc1nc(N2CCC(C)CC2)c2c(C)c(C(=O)Nc3ccccc3C(F)(F)F)sc2n1	-14%	-6%	-6%	-6%	-3%	15µM*
COC(=O)[C@@]1(Cc2ccc(OC)cc2)[C@H]2c3cc(C(=O)N(C)C)n(Cc4ccc(S(C)(=O)=O)cc4)c3C[C@H]2CN1C(=O)c1ccccc1	-4%	nt	nt	nt	nt	nt
CN=c1scc(C)n1/N=C/c1ccc(O)cc1	?	3.2µM*	2.2µM*	3.2µM*	3µM*	?
CCOc1ccccc1OCCCC(=O)Nc1nc2ccccc2[nH]1	-4%	6%	5%	8%	-1%	?
O=C(NC1=NCCS1)C1COc2ccccc2O1 (configuration not stated)	nt	?	?	0.025µM*	0.24µM*	?
O=C(COC(=O)c1cc(=O)[nH]c2ccccc12)NC(=O)c1ccccc1	nt	-7%	1%	1%	0%	4%
CCCCN(C)C(=O)C1CCN(C/C(C)=C/c2ccccc2)CC1	-13%	-2%	3%	0%	1%	-9%
CC1CCN(c2ccc(/C=C(\C#N)c3nn(-c4ccccc4)c(N)c3C#N)cc2[N+](=O)[O-])CC1	-18%	-3%	-3%	-7%	5%	?
O=C(NCCCN1CCCC1=O)c1cc(-c2ccc3c(c2)OCO3)nc2ccccc12	-5%	-14%	-4%	0%	24µM*	-28%
O=C1CC(c2cccc([N+](=O)[O-])c2)c2cc3c(cc2N1)CCC3 (configuration not stated)	-68%	-6%	3%	-10%	0%	16µM*
CC(C)CSc1nnc(N)s1	-3%	3%	1%[1.84 µM]	1%	-10%	2%
CCOC(=O)Cn1c(=O)c2c(nc(N3CCCCC3)n2Cc2ccccc2)n(C)c1=O	-15%	1%	-3%	-6%	4%	?
CC(=O)c1ccc(NC(=O)CN2C(=O)/C(=C/C=C/c3ccccc3)SC2=S)cc1	22%	4%	3%	-1%	?	1%
CCOC(=O)c1ccc(NC(=O)CSc2nc3c(c(=O)[nH]2)CN(Cc2ccccc2)CC3)cc1	nt	nt	nt	nt	-2%	nt
Cc1ccc(Cn2nnc3c(=O)[nH]c(C4CCN(S(=O)(=O)Cc5ccccc5)CC4)nc32)cc1	nt	-5%	3%	-5%	?	15µM*
COc1ccc(-c2cnc3c(-c4ccc(F)cc4)cnn3c2N)cc1	nt	?	0.32µM*	0.4µM*	0.6µM*	?
Cc1ccc2nc(Nc3nc(=O)c4ccccc4n3C)nc(C)c2c1	5%	-4%	11%	10%	2.1µM*	16%
Brc1ccc(OCc2cn3ccccc3n2)cc1	10µM*	?	0.63µM*	1.6µM*	2.7µM*	?
CC(C)=CCC(C)(C)C1OCCN1C(=O)c1ccccc1 (configuration not stated)	19%	-1%	-5%	-1%	10%	11%
COCCNc1nc(C)cc(-c2cc(-c3ccc(Cl)cc3)on2)n1	nt	0%	0%	10%	15µM*	13%
CCOC(=O)N1CCN(C(=O)C2CCC(=O)N2C(C)C)CC1 (configuration not stated)	1%	-3%	8%	-2%	-3%	4%
O=C(NCCNc1ccc([N+](=O)[O-])cc1C(F)(F)F)c1ccccc1	-26%	1%	2%	1%	-1%	-15%
Cc1ccc(C)c(NC(=O)c2cc(C)nc3ccccc23)c1	nt	-3%	0%	0%	-2%	-9%
SMILES	SMN2 splice enh	ELG1 genotox	Rab9 promoter act	NPC1 prom act	FLuc counter	ELG1 repair inh
O=C(CSc1nccn1-c1ncc(C(F)(F)F)cc1Cl)c1ccc(Br)cc1	-34%	?	1.6µM*	3.5µM*	-18%	?
CC1CCCC(C)N1/N=C/c1cc(Br)c(O)c(Br)c1 (configuration not stated)	-34%	1%	-5%	-1%	2%	0%
N#CC1(NC(=O)CSc2n[nH]c(-c3ccccc3)n2)CCCCC1	nt	0%	-5%	-2%	-13%	2%
COc1ccc(NC(=O)CS(=O)CC(=O)NCC2OCCc3ccccc32)cc1 (configuration not stated)	21%	2%	-5%	-6%	-3%	-16%
CC(C)C[C@@H](CC(=O)N[C@H](CC(=O)N[C@@H]1CCCC[C@H]1C(=O)N[C@H](CC(=O)N[C@@H](CCC(=O)O)CC(=O)O)CC(C)C)C(C)C)NC(=O)[C@@H]1CNCC[C@H]1N	9%	nt	nt	nt	nt	nt
CCS(=O)(=O)c1ccc2oc(Nc3cc(C)cc(C)c3)nc2c1	-34%	-1%	-2%	0%	-6%	?
O=C(COC(=O)c1c(F)cccc1F)NCc1ccc2c(c1)OCO2	nt	2%	-8%	-8%	nt	3%
COC(=O)c1ccccc1-c1ccc(C=O)o1	nt	1%	-2%	-1%	-1%	-8%
COc1ccccc1NC(=O)COC(=O)C1C2CC3OC(=O)C1C3C2 (configuration not stated)	nt	-3%	5%	0%	15µM*	16%
O=C(Nc1ccc2c(c1)OCCO2)c1ccc2ccccc2n1	11µM*	?	4.5µM*	0%	2.1µM*	?
CCOc1cc(/C=N/NC(=O)C(C)Sc2ccccc2)ccc1O (configuration not stated)	-17%	-9%	-3%	-6%	5%	-3%
CC(C)(C)NC(=O)Nc1cccc(Cl)c1Cl	nt	-4%	1%	4%	-1%	-12%
CC(C)c1cc(C(=O)N/N=C/c2ccco2)n[nH]1	16µM*	?	?	?	17µM*	?
COc1cc(CN2CCc3nc(N4CCN(c5ncccn5)CC4)ncc3C2)cc(OC)c1OC	nt	nt	nt	nt	-7%	nt
CCc1ccc(CNC(=O)c2ccc3c(c2)nc2n3CCCCC2)cc1	nt	nt	nt	nt	13µM*	nt
Cc1ccsc1/C=C1/C(=O)NN(c2ccccc2)C1=O	-4%	-7%	-4%	?	9.5µM*	2%
COc1ccc2[nH]c(C(=O)N/N=C/c3ccc(O)cc3O)cc2c1	nt	15%	-2%[1.84 µM]	-36%	11µM*	?
Cc1cccc(NC(=O)COc2ccc(Br)cc2)n1	-10%	14%	11%	14%	24µM*	?
COc1ccc(Cc2nnc(SC)[nH]c2=O)cc1OC	0%	-2%	1%	1%	2%	5%
O=C(OCC(=O)N1CCN(C(=O)c2ccco2)CC1)c1cc(-c2cccc(Br)c2)nc2ccccc12	-12%	-23%	-6%	1%	9.5µM*	16µM*
